Where “and” joins values, the source holds several entries; their conditions need not be identical. Identical values can stand only once. About 83,000 compounds went through this panel and 20% of them were active in at least one assay; those are over-represented in the sample as a whole.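 How to read the values: 0–100, growth inhibition (40 = 60% inhibited); 0, no net growth; -100 to 0, cell death (-40 = 40% of starting cells died; -100 = all dead).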 Values without a mark were called inactive. Calls of active or inactive are those of the source.
Tested on: SK-MEL-2 melanoma
Assay: NCI-60 one-dose screen, 48 h (100 = growth as untreated, 0 = no growth, -100 = all killed)
Details: 0.0025 µM
Protocol: Growth inhibition of the SK-MEL-2 human tumor cell line is measured as a screen for anti-cancer activity. Cells are grown in 96 well plates and exposed to the test compound for 48 hours. Compounds are tested at a single concentration, which is 10^-5 M for most compounds. The reported endpoint is percent growth (GI% or GIPRCNT), where numbers from 0 - 100% represent growth inhibition, and numbers from -100% - 0 represent cell death. For example, a value of 40 represents 60% growth inhibition. A value of 0 means no net growth occurred over the course of the experiment. A value of -40 indicates 40% of cells at the beginning of the experiment died by the end of the experiment. A value of -100 means all cells are dead at the end of the experiment.
NCI-60 Human Tumor Cell Lines Screen was performed using the standard one-dose NCI protocol, which is described in more detail at https://dtp.cancer.gov/discovery_development/nci-60/default.htm.
Compounds with GIPRCNT values below 10 were considered active. Activity score was based on GIPRCNT using the following formula: […]
Score is 0 for GIPRCNT values of 100 or above, 50 for GIPRCNT values of 0, and 100 for GIPRCNT values of -100.

| SMILES | growth [%] |
| --- | --- |
| COc1cccc2c1C(=O)c1c(O)c3c(c(O)c1C2=O)C[C@@](O)(C(=O)CO)C[C@@H]3OC1CC(N)C(O)C(C)O1 (stereo not given in full) | 112 |

Same assay, conditions: 1 µM

| SMILES | growth [%] |
| --- | --- |
| COc1cccc2c1C(=O)c1c(O)c3c(c(O)c1C2=O)C[C@@](O)(C(=O)CO)C[C@@H]3OC1CC(N)C(O)C(C)O1 (stereo not given in full) | 31.3 |

Same assay, conditions: 2.5 µM

| SMILES | growth [%] |
| --- | --- |
| COc1cccc2c1C(=O)c1c(O)c3c(c(O)c1C2=O)C[C@@](O)(C(=O)CO)C[C@@H]3OC1CC(N)C(O)C(C)O1 (stereo not given in full) | 75.1 |

Same assay, conditions: 10 µM

| SMILES | growth |
| --- | --- |
| CSC1SCC2C(=O)N(C)C(C(C)C)C(=O)OCC(NC(=O)c3cnc4ccccc4n3)C(=O)NC(C)C(=O)N(C)C1C(=O)N(C)C(C(C)C)C(=O)OCC(NC(=O)c1cnc3ccccc3n1)C(=O)NC(C)C(=O)N2C (stereo not given) | -28.3% (active) |
| Clc1ccc(/C=C/c2ccccn2)c(Cl)c1 | 107% |
| O=C(/C=C/c1cccnc1)c1ccccc1 | 94.2% |
| OC(CN1CCCC2CCCCC21)c1cc2ccccc2c2ccccc12 (stereo not given) | 42.8% |
| COc1cccc2c1C(=O)c1c(O)c3c(c(O)c1C2=O)C[C@@](O)(C(=O)CO)C[C@@H]3OC1CC(N)C(O)C(C)O1 (stereo not given in full) | -28.5% (active) |
| CCCCCC(C)c1ccc(O)c(C)c1 (stereo not given) | 104% |
| CCC(C)(C)c1cc(O)c(C(C)(C)CC)cc1O | 24.4% |
| Cc1nc(N=C(N)N)nc2ccc3ccccc3c12 | -19% (active) |
| Clc1cc(Cl)c(Cl)nn1 | 99.9% |
| N=S(c1ccccc1[N+](=O)[O-])c1ccccc1[N+](=O)[O-] | 89.2% |
| CC(=O)OCC(OC(C)=O)C(OC(C)=O)C(OC(C)=O)C(OC(C)=O)C(/C=N/Nc1ccccc1)=N/Nc1ccccc1 (stereo not given) | 84.3% |
| CN1CCN(CCCN2c3ccccc3Sc3ccc(C(F)(F)F)cc32)CC1 | 88.1% |
| O=C(C(=Cc1ccccc1)C(=O)c1ccccc1)c1ccccc1 | 90% and 83.2% |
| COc1c(O)cc2oc3cc(O)c(CC=C(C)C)c(O)c3c(=O)c2c1CC=C(C)C | 89.8% |
| Cc1cc(O)c(C(C)C)cc1Cl | 117% |
| CC1=CC(C)=Nc2ccc(Cl)cc2N1 | 109% |
| COC(=O)C1C(O)C(C)C(O)C(C)C=C(C)C2=C3C(=C(C)C(=O)c4c(O)c(c(C)c(OC(C)=O)c43)NC(=O)C(C)=C/C=C\C(C)C(O)C(C)C1O)OCO2 (stereo not given) | 26.5% |
| CN(C)C(=S)SC(=S)N(C)C | 107% and 93.2% |
| CCCC1CCC(=C2C(=O)CCC2=O)O1 (stereo not given) | 116% and 125% |

| SMILES | growth |
| --- | --- |
| Nc1ccc2cc3ccc(N)cc3nc2c1 | -26.2% (active) |
| Nc1nc(=S)c2ncn(C3OC(CO)C(O)C3O)c2[nH]1 (stereo not given) | 93% and 15.6% |
| CCCCCCCCCCCCCCCCCCOCC(COP(=O)([O-])OCC[N+](C)(C)C)OC (stereo not given) | 101% |
| COc1cccc2c1C(=O)c1c(O)c3c(c(O)c1C2=O)C[C@@](O)(C(C)=O)C[C@@H]3OC1CC(N)C(O)C(C)O1 (stereo not given in full) | -38.6% (active) |
| CC[N+](CC)=c1ccc2nc3c(cc(N)c4ccccc43)oc-2c1 | -75.1% (active) |
| CCCCCCCCCCCCSC(=NC)NC | 79.2% and 95.8% |
| COC(=O)C1=COC(C)C2C[n+]3ccc4c([nH]c5ccccc54)c3CC12 (stereo not given) | 103% and 85.1% |
| OCC1OC(n2cnc3c(=S)nc[nH]c32)C(O)C1O (stereo not given) | 100% and 57.6% |
| O=C(Nc1ccc(C(=O)O)c(O)c1)c1ccccc1 | 113% and 97.3% |
| CC(=O)Nc1cc(C)ccc1C | 101% |
| CCO/C=C1\SC(=S)N(c2cccc(O)c2)C1=O | 87.4% |
| CCN(CC)c1ccc(NC(C(=O)c2ccccc2)c2ccccc2)cc1 (stereo not given) | 78.4% |
| CCN1/C(=C/C=C/C=C/c2sc3ccccc3[n+]2CC)Sc2ccccc21 | -59.1% (active) |
| COC1OCC(O)C(O)C1O (stereo not given) | 114% |
| Oc1ccc(N=Nc2ccccn2)c(O)c1 | 27.8% |
| O=C(/C=C/c1ccccn1)c1ccccc1 | 79.3% |
| O=C1NC(=O)c2cc([N+](=O)[O-])ccc21 | 107% |
| NC1=C(Cl)C(=O)c2ccccc2C1=O | 51.9% |
